Source: PubChem BioAssay (Tox21)
Several values for one entry are separate records, joined by “and”; a condition that tells them apart may be missing. Equal entries are not always repeated. Results filed as inconclusive are left out. Some structures have more than one record in an assay (separate samples or runs), and their calls can disagree. Activity calls are given as the source filed them. Unless noted, calls come from the whole dose curve; as a rule, active = well fitted curve in the direction sought with a large enough effect in the repeat runs; inconclusive = weak or mixed curves; inactive = no such curve, though single readings can be large; an effect the other way counts as inactive or inconclusive.

What was measured:
[1] = target: Progesterone receptor (Homo sapiens) (UniProt P06401); experiment: qHTS assay to identify small molecule antagonists of the progesterone receptor (PR) signaling pathway (AID 1346795; active = well fitted inhibition curve with a large enough effect in the signal ratio in the repeat runs, not every such curve was filed as active; the % refers to the signal ratio; note: potency is the fitted concentration of half-maximal effect)
Sequence of Progesterone receptor (Homo sapiens) (P06401 whole entry, looked up): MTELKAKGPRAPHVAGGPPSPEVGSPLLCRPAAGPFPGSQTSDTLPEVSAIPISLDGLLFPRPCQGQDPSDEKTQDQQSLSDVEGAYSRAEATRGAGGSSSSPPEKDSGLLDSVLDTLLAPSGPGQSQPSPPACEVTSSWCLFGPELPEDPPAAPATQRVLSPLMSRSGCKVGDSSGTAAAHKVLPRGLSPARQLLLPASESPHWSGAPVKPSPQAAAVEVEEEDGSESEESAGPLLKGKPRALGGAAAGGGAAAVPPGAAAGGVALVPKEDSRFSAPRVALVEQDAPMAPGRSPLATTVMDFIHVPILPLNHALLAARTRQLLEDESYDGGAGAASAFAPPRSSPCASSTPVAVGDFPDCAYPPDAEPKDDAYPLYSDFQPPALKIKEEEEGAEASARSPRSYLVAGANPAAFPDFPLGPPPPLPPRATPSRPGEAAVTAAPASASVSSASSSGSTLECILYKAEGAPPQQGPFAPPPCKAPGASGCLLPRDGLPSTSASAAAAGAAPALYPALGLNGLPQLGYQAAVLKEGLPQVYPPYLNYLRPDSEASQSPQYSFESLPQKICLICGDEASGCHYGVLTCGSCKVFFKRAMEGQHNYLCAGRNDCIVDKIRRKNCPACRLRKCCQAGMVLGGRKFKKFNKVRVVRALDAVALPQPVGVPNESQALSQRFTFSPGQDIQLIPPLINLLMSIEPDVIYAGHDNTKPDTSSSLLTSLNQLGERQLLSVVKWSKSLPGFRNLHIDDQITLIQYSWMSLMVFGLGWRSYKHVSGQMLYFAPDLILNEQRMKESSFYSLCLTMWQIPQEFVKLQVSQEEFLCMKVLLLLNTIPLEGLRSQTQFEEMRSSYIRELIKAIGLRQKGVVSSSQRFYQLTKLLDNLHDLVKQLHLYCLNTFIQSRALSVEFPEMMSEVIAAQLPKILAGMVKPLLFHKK
Summary of the method: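 In HEK293T cells bearing the PR-UAS-bla reporter, compound effects on promegestone-driven (1 nM) beta-lactamase expression are assessed after 16 hr using a fluorescent FRET substrate incubated 2 hr at room temperature.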

[2] = qHTS assay to identify small molecule antagonists of the progesterone receptor (PR) signaling pathway - cell viability counter screen (AID 1346798); note: series mostly up to about 92 µM; nearly all actives have a fitted effect of over 50% in size
Summary of the method: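 Following a 4 hr attachment, PR-UAS-bla HEK293T cells in charcoal-stripped FBS medium were exposed to compounds with R5020 for 16 hr; CellTiter-Glo was added and luminescence read after 30 min at room temperature.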

[3] = qHTS assay to identify small molecule agonists of the progesterone receptor (PR) signaling pathway - cell viability counter screen (AID 1346799; calls by dose curve; note: nearly all actives have a fitted effect of over 45% in size; note: potency is the fitted concentration of half-maximal effect)
Summary of the method: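 Here, 3,000 PR-UAS-bla HEK293T cells per well were treated with compounds for 16 hr after a 6 hr preincubation at 37C and 5% CO2; cell viability is the CellTiter-Glo luminescence signal.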

[4] = qHTS assay to identify small molecule antagonists of the TGF-beta/Smad signaling pathway - cell viability counter screen (AID 1346824); note: nearly all actives have a fitted effect of over 50% in size
Summary of the method: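 Cytotoxicity counter-screen run in the same wells as the beta-lactamase Smad reporter read: CellTiter-Glo luminescence after 30 min at room temperature. HEK 293T SBE-bla cells had 5 hr compound exposure at 37 C with TGF-beta1 (0.25 ng/mL stock).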

[5] = qHTS assay to identify small molecule agonists of the TGF-beta/Smad signaling pathway (AID 1346859; active = well fitted activation curve with a large enough effect in the signal ratio in the repeat runs, not every such curve was filed as active; the % refers to the signal ratio; note: series mostly up to about 77 µM)
Summary of the method: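 Each well held 4,000 SBE-bla HEK 293T cells incubated overnight before compound addition; 5 hr later the cleavable FRET substrate went on for 2 hr at room temperature, and fluorescence was read at two emissions.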

[6] = target: Thyrotropin-releasing hormone receptor (Homo sapiens) (UniProt P34981); experiment: qHTS assay to identify small molecule antagonists of the thyrotropin-releasing hormone receptor (TRHR) signaling pathway (AID 1346877; active = well fitted inhibition curve with a large enough effect in the repeat runs, not every such curve was filed as active; note: series mostly up to about 51 µM)
Sequence of Thyrotropin-releasing hormone receptor (Homo sapiens) (P34981 whole entry, looked up): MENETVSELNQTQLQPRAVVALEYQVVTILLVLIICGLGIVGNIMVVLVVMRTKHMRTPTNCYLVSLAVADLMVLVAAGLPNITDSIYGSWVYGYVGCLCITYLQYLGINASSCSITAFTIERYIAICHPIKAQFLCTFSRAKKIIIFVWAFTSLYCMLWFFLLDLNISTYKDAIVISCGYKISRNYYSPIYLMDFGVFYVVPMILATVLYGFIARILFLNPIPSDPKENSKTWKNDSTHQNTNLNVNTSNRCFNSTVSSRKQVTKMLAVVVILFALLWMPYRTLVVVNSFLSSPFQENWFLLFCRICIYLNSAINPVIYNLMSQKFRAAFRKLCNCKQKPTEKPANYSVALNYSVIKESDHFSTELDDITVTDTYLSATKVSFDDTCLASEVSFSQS
Summary of the method: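 Human TRHR in HEK293 cells; inhibition of the intracellular calcium rise triggered by 1 nM TRH was followed by fluorescence over 3 min. Compounds were run at 15 concentrations, three replicates each.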

[7] = target: Thyrotropin-releasing hormone receptor (Homo sapiens) (UniProt P34981); experiment: qHTS assay to identify small molecule agonists of the thyrotropin-releasing hormone receptor (TRHR) signaling pathway (AID 1346891; calls by dose curve; note: series mostly up to about 58 µM)
Summary of the method: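 Screening of agonists relied on calcium signalling in HEK293 cells expressing human TRHR: dye loading 2 h at 37 °C preceded compound addition and a 3-min fluorescence time course.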

[8] = Human pregnane X receptor (PXR) small molecule agonists, qHTS cell viability counter screen (AID 1346977); note: nearly all actives have a fitted effect of over 50% in size
Summary of the method: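 Tox21 qHTS format; PXR-Luc HepG2, 2,000/well, charcoal-stripped FBS 5%. Cpd exposure 24hr. Read: CellTiter-Fluor fluorescence, multiplexed with luciferase.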

[9] = qHTS assay to identify small molecule agonists of the TGF-beta/Smad signaling pathway - cell viability counter screen (AID 1346829); note: top concentration of the series differs between compounds; nearly all actives have a fitted effect of over 45% in size
Summary of the method: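 Here the cytotoxicity of library compounds is measured in SBE-bla HEK 293T cells treated for 5 hr, using CellTiter-Glo added to wells already read for the beta-lactamase reporter.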

Measured: Potency

O=[N+]([O-])c1cccc2ccccc12
not listed: [9]
inactive: all other assays above

C=CCN(CC=C)C(=O)C(Cl)Cl
not listed: [9]
inactive: all other assays above

CCC(=O)O[C@H]1CC[C@H]2[C@@H]3CCC4=CC(=O)CC[C@]4(C)[C@H]3CC[C@]12C
inactive: [2] | [4] | [9] | [5] | [8]
active: [1] 0.486 µM

Cc1c(COC(=O)[C@@H]2[C@H](/C=C(\Cl)C(F)(F)F)C2(C)C)cccc1-c1ccccc1
inactive and 54.3 µM (active): [3]
inactive: [1] | [4] | [5] | [8]

CC(C)=CC1C(C(=O)OCc2coc(Cc3ccccc3)c2)C1(C)C (stereo not drawn)
active: [1] 48.6 µM
inactive: [2] | [3] | [4] | [5] | [8]
